MIN6 prolif = inducers of MIN6 beta-cell proliferation, primary screen, ATP luminescence, uHTS; MIN6 cells proliferation, ATPlite luminescence, 48 h; cells starved in 0.2% serum; 100% = growth in 10% serum; proliferation, % at 10 µM; 0.29% of 330,000 active;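 active = compounds whose signal lies at least 3.5 SD above the mean of all wells on their plate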
Cardio protect = cardioprotection against H2O2-induced cell death, primary screen, uHTS, H9c2 cells, ATPLite luminescence | H9c2 cardiomyocytes, H2O2 injury protection, 2 h | protection from H2O2 cell death, % at 20 µM | 0.63% of 360,000 active | AID 588492, 2011;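 active = compounds giving at least 50% protection of heart cells from peroxide-induced death in the single-dose screen, raw or plate-pattern-corrected value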
hiPSC survival = enhancers of single-cell hiPSC survival, primary screen, ATPlite luminescence | 100% = ROCK inhibitor wells, 0% = DMSO | survival enhancement, % at 20 µM | 0.044% of 360,000 active; in the data active = survival enhancement above about 18%;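 note: cells exposed to compounds for 16 hours before the ATP read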
ABCB6 inh 2 = ABCB6 transporter inhibitors, primary screen, K562-ABCB6 cells, flow cytometry, MLPCN library. ATP-binding cassette sub-family B member 6 (Homo sapiens), Q9NP58. K562-ABCB6 porphyrin accumulation, 1 h; active compounds read low. fluorescence ratio to DMSO, % at 10 µM. 0.19% of 360,000 active. AID 602162, 2011;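 active = fluorescence ratio to DMSO below 75%, the collection mean minus 3 SD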;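 note: signal is porphyrin accumulated inside mitochondria; lower ratio means ABCB6 inhibition with less porphyrin fluorescence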
Target sequence (Q9NP58 whole entry, looked up): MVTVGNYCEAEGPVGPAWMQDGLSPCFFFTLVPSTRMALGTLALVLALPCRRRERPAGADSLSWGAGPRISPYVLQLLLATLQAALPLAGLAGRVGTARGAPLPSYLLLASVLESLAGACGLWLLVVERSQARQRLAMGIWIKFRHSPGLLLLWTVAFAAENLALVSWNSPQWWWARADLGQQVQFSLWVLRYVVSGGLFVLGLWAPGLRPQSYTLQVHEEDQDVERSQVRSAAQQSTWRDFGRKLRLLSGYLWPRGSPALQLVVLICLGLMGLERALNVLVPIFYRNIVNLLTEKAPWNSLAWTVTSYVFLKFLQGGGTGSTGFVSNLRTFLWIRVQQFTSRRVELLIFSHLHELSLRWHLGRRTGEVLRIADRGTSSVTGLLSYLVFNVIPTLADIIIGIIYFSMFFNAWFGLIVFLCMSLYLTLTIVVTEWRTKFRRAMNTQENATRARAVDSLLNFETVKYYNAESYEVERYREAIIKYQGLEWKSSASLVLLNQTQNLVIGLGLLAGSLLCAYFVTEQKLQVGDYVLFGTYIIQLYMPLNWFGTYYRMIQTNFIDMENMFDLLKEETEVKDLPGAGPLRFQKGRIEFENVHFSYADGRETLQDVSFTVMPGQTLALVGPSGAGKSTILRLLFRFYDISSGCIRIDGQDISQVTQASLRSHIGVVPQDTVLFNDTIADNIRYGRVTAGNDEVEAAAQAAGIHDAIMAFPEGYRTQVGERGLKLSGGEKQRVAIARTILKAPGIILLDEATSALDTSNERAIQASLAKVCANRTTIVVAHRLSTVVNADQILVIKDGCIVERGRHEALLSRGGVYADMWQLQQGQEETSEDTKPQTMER
Myeloid diff MLP = induction of myeloid progenitor differentiation, primary screen, cell-based, flow cytometry, MLPCN library; AID 624256, 2012; ER-HoxA9 myeloid progenitors, lysozyme-GFP differentiation; calls only at 10 µM; 1% of 360,000 active;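 active = normalized GFP-positive differentiation at or above the plate's own cutoff, the solvent-only control mean plus 3 SD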;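 note: cells exposed to compound for four days before flow analysis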
Hits are given with their value; – = inactive; · = no result shown; + = active, no number. Compounds with a hit are over-represented: about 2.2% of the library has one in this group of screens.

SMILES	MIN6 prolif	Cardio protect	hiPSC survival	ABCB6 inh 2	Myeloid diff MLP
O=C(COC(=O)CCc1nc2ccccc2c(=O)[nH]1)NCc1ccc(F)cc1	–	50	–	–	–
O=C(Nc1ccc2ccccc2c1)c1cn(-c2ccccc2)nc1-c1cccs1	–	–	–	–	–
O=C(Nc1cccc2ncccc12)c1ccccc1[N+](=O)[O-]	–	–	–	–	–
COc1cc(/C=C(\C#N)C(=O)N2CCc3ccccc32)ccc1O	–	–	–	–	–
CCOC(=O)c1c(C)nc2sc(C(=O)Nc3ccccc3)c(N)c2c1-c1ccc(OC)cc1	–	–	–	–	+
O=C(NC(Cc1ccccc1)C(=O)O)/C(=C/c1ccco1)NC(=O)c1cccc(Br)c1 (centres undefined)	–	–	–	–	–
CCc1cc(=O)oc2cc(OCc3ccc(C(=O)O)o3)ccc12	–	–	–	–	+
O=[N+]([O-])c1ccc(N/N=C/c2c[nH]c3ccccc23)c(S(=O)(=O)Nc2ccc(Cl)cc2)c1	–	–	–	–	+
Cc1ccc(NC(=O)c2oc3ccccc3c2NC(=O)c2ccc3c(c2)OCO3)cc1	–	–	–	–	+
COc1ccc(O)c(/C=N/Nc2nc(C)cc(-c3ccccc3)n2)c1	–	66	–	–	–
Cc1ccc(C)c(N=Cc2cc3c(cc2[N+](=O)[O-])OCO3)c1	–	63	–	–	–
CC1(C)CC(N2CCCC2)=CC(=[N+]2CCCCCC2)C1	–	–	–	–	–
COc1ccc(/C=N/NC(=O)CN(Cc2ccccc2)S(=O)(=O)c2ccc3c(c2)OCCO3)cc1	–	–	–	–	–
CN1CCc2nc(SCC(=O)Nc3ccc(OC(F)(F)F)cc3)c(C#N)c(-c3cccs3)c2C1	–	–	–	–	+
CCc1nc2ccccc2c(C(=O)O)c1C	–	–	–	–	–
CCOC(=O)C1=C(C)N=c2s/c(=C\c3ccc(OC(C)=O)cc3)c(=O)n2C1/C=C/c1ccccc1 (centres undefined)	–	–	–	–	+
Cc1[nH]c2ccccc2c1/C=C/C(=O)c1ccncc1	–	–	–	–	+
COc1ccc(OC)c(CC(=O)Nc2ccc3c(c2)CCC3)c1	–	–	–	–	–
O=C(Cc1cn2ccsc2n1)NCc1ccccc1	–	–	–	–	–
COc1cc(/C=N/Nc2nc(Nc3ccc(C)cc3)nc(-n3nc(C)cc3C)n2)cc(OC)c1OC	–	57.2	–	–	–
CCN(CC)c1nc(N)c2c(N)n(-c3ccccc3C)c(=S)c(C#N)c2c1C#N	–	–	–	–	+
CCCC(c1nnnn1C(C)(C)CC)N(CCCO)Cc1cc2cc(C)cc(C)c2[nH]c1=O (centres undefined)	–	59	–	–	–
COc1ccccc1NC(=O)Nc1cc(C(C)(C)C)nn1C	–	–	–	–	–
O=C(Cc1ccccc1)NN1C(=O)/C(=C/c2ccc(C(=O)O)cc2)SC1=S	–	–	–	–	–
CCOc1ccc2nc(N=NC3=C(O)CC(C)(C)CC3=O)sc2c1	–	51	–	–	–
SMILES	MIN6 prolif	Cardio protect	hiPSC survival	ABCB6 inh 2	Myeloid diff MLP
COc1ccc(N(CCC(=O)O)S(=O)(=O)c2ccc(C)c(C)c2)cc1	–	–	–	–	–
CCN(CC)C(=O)Cn1c(C)c(/C=C/c2cc[n+](C)cc2)c2ccccc21	–	–	–	–	+
COc1ccc(C(c2nnnn2-c2ccc3c(c2)OCCO3)N2CCN(C/C=C/c3ccccc3)CC2)cc1 (centres undefined)	·	–	–	–	–
Cc1c(CCC(=O)NCCCn2ccnc2)c(=O)oc2c(C)c3oc4c(c3cc12)CCCC4	–	–	–	–	+
Cc1onc(-c2ccccc2Cl)c1C(=O)N(Cc1nc(-c2ccccc2)no1)C1CCCCC1	–	–	–	–	+
COc1ccc2nc(C)cc(Nc3ccc(C)cc3)c2c1	–	–	–	–	–
Cc1cccc(OCCNc2ccc([N+](=O)[O-])cn2)c1	–	–	–	–	–
COc1ccc(S(=O)(=O)Nc2cccc3c2O[C@H](CN(C)C)[C@@H](C)CN([C@H](C)CO)C3=O)cc1	–	–	–	–	–
CCc1nc2ccccc2c(C(=O)OCc2nc3ccccc3c(=O)[nH]2)c1C	–	56	–	–	–
COc1cc2oc3cc(C#Cc4ccc(N)cc4)ccc3c(=O)c2cc1OC	–	72	–	–	–
COc1ccc(C(=O)C2CCCN(C(=O)c3c4c(nn3C)CCCC4)C2)cc1F (centres undefined)	–	–	–	–	+
COc1ccc(CC(=O)OCC(=O)c2c[nH]c3ccccc23)cc1	–	–	–	–	–
Cc1cccc2sc(NNC(=O)c3cc(=O)c4ccccc4o3)nc12	–	–	–	–	–
Cc1nn(C)c(=O)n1-c1ccc(OCc2ccccc2)cc1	–	–	–	–	–
O=C1C(O)CC2c3ccccc3CC3(CCCC3)N12 (centres undefined)	–	–	–	–	+
CC1CN(CC(=O)Nc2nc(-c3ccc(Cl)cc3)cs2)CC(C)O1 (centres undefined)	·	–	–	–	+
COc1cccc(NC(=O)c2oc3ccccc3c2NC(C)=O)c1	–	–	–	–	–
CCn1cc(CN2CCN(Cc3ccsc3)C(CCO)C2)cn1 (centres undefined)	–	–	–	–	–
COc1cccc(C(=O)NNC(=O)c2ccccc2)c1	–	–	–	–	–
O=[N+]([O-])c1ccc(NS(=O)(=O)N2CCOCC2)cc1	–	–	–	–	–
O=C(c1ccc(S(=O)(=O)N2CCOCC2)cc1)N1CCN(S(=O)(=O)c2ccc(Cl)s2)CC1	–	–	–	–	–
Cc1c(CCC(=O)O)c(=O)oc2cc3occ(-c4ccc(F)cc4)c3cc12	–	–	–	–	–
Cc1ccc(C)c(S(=O)(=O)N2CCN(C(=O)Cn3[nH]c(=O)c4ccccc4c3=O)CC2)c1	–	61	–	–	–
COc1ccc(-c2noc(CCC(=O)Nc3cccnc3)n2)cc1	–	–	–	–	+
O=S1(=O)CCC(NC(=S)Nc2ccc(Cl)cc2)C1 (centres undefined)	–	–	–	73	–

Screening results from PubChem BioAssay.
